Experimental data published in publication PMC9911399, “Two distinct binding modes provide the RNA-binding protein RbFox with extraordinary sequence specificity”.
Positions count from the first letter of the chain named. Over roughly 16,000 sequences, “ka relative to ugcaugu” has its median near 0.096; the highest 2% begin near 0.35. The sample holds the highest values, similar sequences and a random draw of the others, so the mix is not that of the screen.

T1: RBFOX1 RRM RbFoxmut (Fox-RRM*) (Homo sapiens, UniProt Q9NWB1 109-208, R118D;E147R;N151S;E152T)
T1 sequence: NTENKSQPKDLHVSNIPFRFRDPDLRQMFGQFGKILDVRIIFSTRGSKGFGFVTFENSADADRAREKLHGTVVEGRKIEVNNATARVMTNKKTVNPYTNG

B1: GACGGCA (DNA:RNA)
RNA: GGGAGACCGGAAUUCAGAUUGUCCGACGGCAUUAAAUCCCGUCGUAGCCACCA
DNA 1: CAATCTGAATTCCGGTCTCCC
DNA 2: TGGTGGCTACGACGGGATT
B2: AUUGGAU (DNA:RNA)
RNA: B1 RNA with G25A, A26U, C27U, C30A, A31U
DNA 1: CAATCTGAATTCCGGTCTCCC
DNA 2: TGGTGGCTACGACGGGATT
B3: UGUGUGU (DNA:RNA)
RNA: B1 RNA with G25U, A26G, C27U, G29U, C30G, A31U
DNA 1: CAATCTGAATTCCGGTCTCCC
DNA 2: TGGTGGCTACGACGGGATT
B4: CUGUGUG (DNA:RNA)
RNA: B1 RNA with G25C, A26U, C27G, G28U, C30U, A31G
DNA 1: CAATCTGAATTCCGGTCTCCC
DNA 2: TGGTGGCTACGACGGGATT
B5: UGUGUUU (DNA:RNA)
RNA: B1 RNA with G25U, A26G, C27U, G29U, C30U, A31U
DNA 1: CAATCTGAATTCCGGTCTCCC
DNA 2: TGGTGGCTACGACGGGATT
B6: ACCUGUG (DNA:RNA)
RNA: B1 RNA with G25A, A26C, G28U, C30U, A31G
DNA 1: CAATCTGAATTCCGGTCTCCC
DNA 2: TGGTGGCTACGACGGGATT
B7: UGUCCGU (DNA:RNA)
RNA: GGGAGACCGGAAUUCAGAUUGUCCUGUCCGUUUAAAUCCCGUCGUAGCCACCA
DNA 1: CAATCTGAATTCCGGTCTCCC
DNA 2: TGGTGGCTACGACGGGATT
B8: CUGUUUG (DNA:RNA)
RNA: GGGAGACCGGAAUUCAGAUUGUCCCUGUUUGUUAAAUCCCGUCGUAGCCACCA
DNA 1: CAATCTGAATTCCGGTCTCCC
DNA 2: TGGTGGCTACGACGGGATT
B9: CCCUGUG (DNA:RNA)
RNA: B8 RNA with U26C, G27C, U29G
DNA 1: CAATCTGAATTCCGGTCTCCC
DNA 2: TGGTGGCTACGACGGGATT
B10: UGUUUGU (DNA:RNA)
RNA: B7 RNA with C28U, C29U
DNA 1: CAATCTGAATTCCGGTCTCCC
DNA 2: TGGTGGCTACGACGGGATT
B11: CUGUUGU (DNA:RNA)
RNA: B8 RNA with U30G, G31U
DNA 1: CAATCTGAATTCCGGTCTCCC
DNA 2: TGGTGGCTACGACGGGATT
B12: UGUUUUU (DNA:RNA)
RNA: B7 RNA with C28U, C29U, G30U
DNA 1: CAATCTGAATTCCGGTCTCCC
DNA 2: TGGTGGCTACGACGGGATT
B13: CUGUGUU (DNA:RNA)
RNA: B8 RNA with U29G, G31U
DNA 1: CAATCTGAATTCCGGTCTCCC
DNA 2: TGGTGGCTACGACGGGATT
B14: CUGUCGU (DNA:RNA)
RNA: B8 RNA with U29C, U30G, G31U
DNA 1: CAATCTGAATTCCGGTCTCCC
DNA 2: TGGTGGCTACGACGGGATT

Biological target: T1, RBFOX1 RRM RbFoxmut (Fox-RRM*)
Assay: EMSA; HiTS-Eq, 1 nM pool, 10 min; buffer printed only for the single-RNA assays: 10 mM Tris pH 7.5, 150 mM NaCl, 3.4 mM EDTA, 0.001% NP-40, 30 C
Conditions: tags: His6 N-terminal (pET28a); label: 5' 32P
Method in brief: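 Purified RbFox RRM (wild type or mutant) was equilibrated for 10 min in 50 µL with 1 nM of a 5′-radiolabelled pool of RNA with 7 randomized nucleotides, its flanks annealed to DNA oligonucleotides, across increasing protein concentrations. Free RNA was separated by 8% native PAGE, excised, reverse-transcribed, PCR-barcoded and sequenced on an Illumina HiSeq 2500. Relative association constants came from read-count changes of each variant against the control reaction, normalised to the cognate motif.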

Binder	binding signal
B1	0.149 KA relative to UGCAUGU
B2	0.0952 KA relative to UGCAUGU
B3	0.366 KA relative to UGCAUGU
B4	0.388 KA relative to UGCAUGU
B5	0.115 KA relative to UGCAUGU
B6	0.139 KA relative to UGCAUGU
B7	0.147 KA relative to UGCAUGU
B8	0.75 KA relative to UGCAUGU
B9	0.138 KA relative to UGCAUGU
B10	0.549 KA relative to UGCAUGU
B11	0.166 KA relative to UGCAUGU
B12	0.0878 KA relative to UGCAUGU
B13	0.14 KA relative to UGCAUGU
B14	0.138 KA relative to UGCAUGU
